From the OligoGym collection come the findings set out here.

Among the targets are AP1S1; ANXA5; AP3B1; APOBEC3A; ARHGAP30; ARPC4; ASPRV1; ATP10B; ATP6V0A4; ATP8A2; ATP7B.
Holding throughout (test): pooled miR-30 sensor sort-seq; sequence = guide strand
Details in all cases: shRNA
Also: reference of the scale not given here.

On to TCCAGCTCGCACACACTGCCAA, for which the sensor-assay potency score (higher = more potent) in the assay with AP1S1 is -0.956.
Same read-out and setting: the value for TATATTTACAGTTATTAGGGAG was 0.379.
TAATCTTTTGAATACAATCATC showed a sensor-assay potency score (higher = more potent) with ANXA5 of -1.12.
Regarding TTCTTCCTAAACTCCTTCCTGA, the sensor-assay potency score (higher = more potent) in the assay with ANXA5 was -0.49.
On to TTGTCTAAGAGCTCCACGTATC, for which, in the assay with AP1S1, the sensor-assay potency score (higher = more potent) was -1.02.
Consider TAGATTTCACAACAGCAAGGAG, for which the sensor-assay potency score (higher = more potent) with ANXA5 is -0.538.
In the assay with ANXA5, TTCGAATAGATTTCACAACAGC registered a sensor-assay potency score (higher = more potent) of -0.293.
ATATCTCTTATAGACAACTTTG displayed a sensor-assay potency score (higher = more potent) in the assay with AP1S1 of -1.12.
The sequence TTGAAATCCTGATATAGTCATG returned a sensor-assay potency score (higher = more potent) in the assay with ANXA5 of -1.04.
Take TCTTATAGACAACTTTGAGGTC: the sensor-assay potency score (higher = more potent) in the assay with AP1S1 was -0.45.
Turning to TTCTTCATAAACTTGTTTGATG, the sensor-assay potency score (higher = more potent) with ANXA5 is -0.36.
As for TTCTGATTTCAGGTCATCCAGA, the sensor-assay potency score (higher = more potent) with ANXA5 was -0.946.
Consider TTTCTTTGAATTGACATAGTTG, for which the sensor-assay potency score (higher = more potent) with AP3B1 was -0.577.
TTAGTCTAGATATGAAGCCAAA displayed a sensor-assay potency score (higher = more potent) with APOBEC3A of -1.73.
Take TGCTGGTCCATCTTGACCGAGG: the sensor-assay potency score (higher = more potent) with APOBEC3A is -1.28.
In the assay with ARHGAP30, AAGAGGATCGAGAAGCTCGGGA displayed a sensor-assay potency score (higher = more potent) of -0.319.
For TTTTCCTTCTCATTCCTGCTGA, the sensor-assay potency score (higher = more potent) in the assay with ARPC4 amounted to 0.452.
In turn, TCATTGATGACTTCAAAGCTGT yielded a sensor-assay potency score (higher = more potent) in the assay with ASPRV1 of -0.318.
Same read-out and setting: under TTGAGGTCATTGATGACTTCAA stands -0.277.
In the assay with ATP10B, TTTGTCTCTCCATCCAAGCTGG returned a sensor-assay potency score (higher = more potent) of -0.607.
TTCTAGAACAGTCTCCAGGGTA had a sensor-assay potency score (higher = more potent) in the assay with ATP6V0A4 of -0.117.
Regarding TTCCTGTAACTCTCCTTCCAGT, the sensor-assay potency score (higher = more potent) with ATP6V0A4 was -0.817.
The same measure, in the same setting: under ATCTTCTTGATTTTCTGCCTGA stands -0.439.
TTTGTCTCCTGTCAACACCCAT showed a sensor-assay potency score (higher = more potent) in the assay with ATP8A2 of -1.17.
The sequence TAGTTAAACAGAAACATGTTGA returned a sensor-assay potency score (higher = more potent) in the assay with ATP6V0A4 of -0.563.
Consider TTGTCAAACATCACAGTCTTTA, for which, in the assay with ATP7B, the sensor-assay potency score (higher = more potent) is -0.992.
Turning to TCATCGTCTGCTGCAGCGCTGT, the sensor-assay potency score (higher = more potent) in the assay with ATP7B is -1.45.
Same read-out and setting: under TAGCTCTGGCTGTCTTCCGGTT stands -1.3; under TAGAGTCCAAGACAAAGCCCAT, -1.12; under AACATCACAGTCTTTATCTTGT, -0.258.
Turning to AAACATCACAGTCTTTATCTTG, the sensor-assay potency score (higher = more potent) in the assay with ATP7B was -0.586.
On the same count and under the same terms, the value for ATAGCGTCACTGACATCGCTAG was -0.788; that for TATCTTGTGCGCCATCTCCAGG was -1.02.
For the sequence TCTCGTGGTCTGTCATAGCGTC, in the assay with ATP7B, the sensor-assay potency score (higher = more potent) was -0.487.
In the assay with ATP8A2, TTGTATAAGATGATGAACGTCA registered a sensor-assay potency score (higher = more potent) of 2.4e-06.
The sequence TTGGGGTTCTTTGACATCTGAG registered a sensor-assay potency score (higher = more potent) in the assay with ATP7B of -0.597.
In the case of TTCCTGACTAACAGCTCCGTGT, the sensor-assay potency score (higher = more potent) with ATP8A2 is -0.616.
TTTCATCTCGTGGTCTGTCATA: the sensor-assay potency score (higher = more potent) with ATP7B was -1.47.
In the assay with ATP6V0A4, TTGTTCTGGAACTCAACCCAGT showed a sensor-assay potency score (higher = more potent) of -0.422.
Still for that read-out and setting: under TCTTTGAACTGAACCAATCCGA stands 0.235.
With TAGCACTTGAGCTGCAGGGATG, in the assay with ATP7B, the sensor-assay potency score (higher = more potent) is -1.64.
In the assay with ATP6V0A4, ATAGGCATCAACAATATTCTGG showed a sensor-assay potency score (higher = more potent) of -0.65.
Same read-out and setting: under TTCTGCACCTTGATGAGCCAGG stands -0.64.
Consider TTGACATCTGAGCCTCTTCCAC, for which the sensor-assay potency score (higher = more potent) with ATP7B was -1.39.
TCAATGTTCTTCAACAGCCTGG: the sensor-assay potency score (higher = more potent) in the assay with ATP8A2 is -0.00859.
In the assay with ATP7B, TGTCTGTCCTTTCATCTCGTGG yielded a sensor-assay potency score (higher = more potent) of -1.22.
In the assay with ATP7B, TTCCTCTTTACAGTATTTGGTG returned a sensor-assay potency score (higher = more potent) of -0.123.
The same measure, in the same setting: the value for AATGCTAGCCACCACATCCAGC was -0.992.
In the case of TTTTTCTAGAACAGTCTCCAGG, the sensor-assay potency score (higher = more potent) with ATP6V0A4 was -0.591.
In the assay with ATP7B, TTCAGGAGCAGAGACCACTTGT registered a sensor-assay potency score (higher = more potent) of -0.382.
In the assay with ATP7B, TGACTGGACATATCCAGGGAGC had a sensor-assay potency score (higher = more potent) of -1.47.
In turn, TTGATCTCTTGAGAGGCGCTTT yielded a sensor-assay potency score (higher = more potent) with ATP8A2 of -0.359.
In the assay with ATP7B, TGTCCTGCTCAGCTTGTGGTGA had a sensor-assay potency score (higher = more potent) of -0.618.
In the assay with ATP6V0A4, TTTCGTCACAGGATCCTCCAGA gave a sensor-assay potency score (higher = more potent) of 0.303.
TTTGTTGATGCCAACCTGGGTG yielded a sensor-assay potency score (higher = more potent) in the assay with ATP7B of -0.00244.
In the case of TTGTGACAAACACATCTCCTCG, the sensor-assay potency score (higher = more potent) with ATP6V0A4 is -1.11.
Consider TGACTCGCCTCTCACCTTCTAC, for which the sensor-assay potency score (higher = more potent) with ATP7B was -1.09.
The same measure, in the same setting: under TTATCTTGTGCGCCATCTCCAG stands -0.947.
In turn, TATAGCACTTGAGCTGCAGGGA registered a sensor-assay potency score (higher = more potent) with ATP7B of -0.435.
Same read-out and setting: under TTTTTGGTCCTGATGAAACTGT stands -0.518.
